KB-V1 cytotox – qHTS assay for MDR1-selective chemotherapeutics: Primary screen using the drug-selected MDR subline cells KB-V1. KB-V1 MDR cells viability, CellTiter-Glo, 72 h. Potency, µM (series often up to 46.1 µM), hits mostly cytotoxic. hit rate 3.4% among 400,000; further: nearly all actives have a fitted effect of over 60% in size
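KB-V1 cells (P-gp-expressing MDR subline of KB-3-1) in phenol-red-free DMEM with 10% FBS were exposed to library compounds over a concentration series for 72 h at 37 degrees C. Viability read by CellTiter-Glo luminescence; concentration-effect curves fitted after normalization.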
KB-3-1 cytotox – qHTS assay for MDR1-selective chemotherapeutics: Primary screen using the parental adenocarcinoma cell KB-3-1. KB-3-1 viability, CellTiter-Glo ATP luminescence, 72 h. Potency, µM (top dose mostly 46.1 µM), usual class: cytotoxic. hit rate 1.4% among 400,000. AID 1347075, 2019; further: nearly all actives have a fitted effect of over 60% in size
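Cytotoxicity measured as CellTiter-Glo luminescence after 72 h at 37 C. Compound titrations were pinned onto drug-naive KB-3-1 parental adenocarcinoma cells grown in DMEM with 10% FBS, and normalized data fitted to concentration-response curves.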
MCF10A rereplic – A quantitative high throughput screen for small molecules that induce DNA re-replication in MCF 10a normal breast cells. MCF 10A DNA re-replication, Hoechst nuclear intensity, 48 h. Potency, µM (doses to about 46.1 µM), most hits filed as activators. hit rate 2.9% among 350,000. AID 624296, 2012; further: nearly all actives have a fitted effect of over 50% in size
HT1080 IDH1KD tx – qHTS for induction of synthetic lethality in tumor cells producing 2HG: qHTS for the HT-1080-IDH1KD cell line; HT-1080 IDH1 knockdown viability, ATP luminescence, 48 h; Potency, µM (titrated, usually from 46.1 µM), most hits filed as cytotoxic; hit rate 2% among 360,000; AID 686971, 2013
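In this qHTS, HT-1080 cells depleted of IDH1 are exposed for 48 h at 37 °C to compound titrations. Toxicity is scored from CellTiter-Glo luminescence, with DMSO as full viability and medium alone as none.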
HT1080NT lethal – qHTS for induction of synthetic lethality in tumor cells producing 2HG: qHTS for the HT-1080-NT fibrosarcoma cell line; hit rate 1.6% among 360,000; Potency, µM (doses to about 46.1 µM), usual class: cytotoxic; AID 686970, 2013; HT-1080-NT fibrosarcoma viability, CellTiter-Glo ATP luminescence, 48 h;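 further: NT is the 2HG producing partner of a matched IDH1 knockdown line; nearly all actives have a fitted effect of over 55% in size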
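Fibrosarcoma NT cells, 750 per well in 5% FBS RPMI, were exposed to compound for 48 hours. Viability: CellTiter-Glo luminescence.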
SW480 rereplic – A quantitative high throughput screen for small molecules that induce DNA re-replication in SW480 colon adenocarcinoma cells. AID 624297, 2012. Potency, µM (series often up to 46.1 µM), hits mostly activators. hit rate 1.8% among 340,000. SW480 DNA re-replication, Hoechst DNA content imaging, 48 h; further: nearly all actives have a fitted effect of over 55% in size
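Quantitative HTS format with DMSO vehicle controls; 48 hr drug incubation at 37 C, then 40 min Hoechst staining and scanning imager measurement at 405 nm excitation.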
Of the large screens only hits and unclear results are named; the others gave an inactive call; ! = repeats disagree. Shown are actives, neighbours in structure and some others; about 7.9% of the full set was active somewhere. The call rests on the fitted dose curve; in most records, active means well fitted curve in the direction sought with a large enough effect; inconclusive means small, poorly fitted or top-dose-only effect, or another doubt; inactive means no such curve, though single readings can be large; an effect the other way counts as inactive or inconclusive.

CCC1NC(=O)c2cc3ccccc3cc2-n2c1nc1cc(F)ccc1c2=O (stereo not given)	KB-V1 cytotox inconclusive (no result: MCF10A rereplic, SW480 rereplic)
O=C1NCCCC1(c1ccccc1)c1ccccc1	none (no result: MCF10A rereplic, SW480 rereplic)
CCCCCCCCN1C(=O)[C@H](CC(=O)NCc2ccccc2)C[C@@]2(C(=O)OC)CC(C)(C)CC=C12	KB-V1 cytotox 18µM, KB-3-1 cytotox inconclusive, HT1080 IDH1KD tx inconclusive, HT1080NT lethal inconclusive (no result: MCF10A rereplic, SW480 rereplic)
COc1ccccc1S(=O)(=O)N(C)C[C@@H]1OCc2cn(nn2)CCCC(=O)N([C@@H](C)CO)C[C@H]1C	none (no result: MCF10A rereplic, SW480 rereplic)
COC(=O)c1ccccc1NC(=O)N1CCN(S(=O)(=O)c2ccc(Cl)cc2)CC1	KB-V1 cytotox inconclusive, MCF10A rereplic inconclusive, HT1080 IDH1KD tx inconclusive, SW480 rereplic 9.2µM
COc1ccc(CN(C)CC(=O)NC(=O)NCc2ccccc2)cc1OC	none
COc1ccc(NC2CCCN(C(=O)CCN3CCCC3=O)C2)cc1 (stereo not given)	none
ClC(=C\c1ccccc1)/C=N/N1CCN(c2ccccn2)CC1	KB-V1 cytotox 18µM
Nc1ccc(CC(N)c2csc(Nc3nncc4ccccc34)n2)cc1 (stereo not given)	KB-V1 cytotox 23.1µM, KB-3-1 cytotox inconclusive, HT1080NT lethal inconclusive (no result: MCF10A rereplic, SW480 rereplic)
CCOC(=O)c1cn2nc(-c3ccc(OC)cc3)cc2nc1C1CCN(C(=O)OC(C)(C)C)CC1	KB-V1 cytotox 6.5µM, MCF10A rereplic inconclusive
Cc1ccccc1-n1nc2c(c1NC(=O)c1ccc(Br)o1)CSC2	KB-V1 cytotox 13µM
CN(C1CCCCC1)S(=O)(=O)c1ccc(S(=O)(=O)N2CCCC2)cc1	KB-V1 cytotox inconclusive
O=C(CCN1CCN(Cc2ccccc2)CC1)Nc1ccc(OCc2ccccc2)cc1	KB-V1 cytotox 2.59µM, KB-3-1 cytotox inconclusive, MCF10A rereplic inconclusive
O=C(CSc1n[nH]c(=O)n1C1CC1)Nc1ccccc1	none
O=C(Nc1ccc(F)cc1)c1cccc(N2C(=O)C3C4CCC(C4)C3C2=O)c1 (stereo not given)	KB-V1 cytotox 10µM, KB-3-1 cytotox inconclusive
CCCCOC(=O)Nc1nc2ccc([N+](=O)[O-])cc2s1	none
CN1C(=O)c2ccccc2OC1(C)Cc1ccccc1 (stereo not given)	none
CCOC(=O)c1c(C=O)c(C)n(Cc2ccc(C)cc2)c1C	KB-V1 cytotox inconclusive, KB-3-1 cytotox inconclusive, MCF10A rereplic inconclusive, HT1080 IDH1KD tx inconclusive, SW480 rereplic inconclusive
Cn1nc(N)c2c(-c3ccccc3)c(C#N)c(N)nc21	none
CCCc1cc(=O)oc2c3c(c4c(c12)OC(C)(C)C=C4)OC(C)C(C)C3O (stereo not given)	KB-V1 cytotox inconclusive, KB-3-1 cytotox inconclusive, MCF10A rereplic 10.3µM, HT1080 IDH1KD tx 3.66µM, HT1080NT lethal 5.8µM
CC(C)Oc1ccc(C(=O)OC(C)C(=O)Nc2nc(-c3cccc([N+](=O)[O-])c3)cs2)cc1 (stereo not given)	none
CCOc1ccc(NC(=O)C(NS(=O)(=O)c2cccc3nsnc23)c2ccccc2)cc1 (stereo not given)	none (no result: MCF10A rereplic, HT1080 IDH1KD tx, HT1080NT lethal, SW480 rereplic)
Cc1ccc(/C=N/NC(=O)c2cc(-c3ccccc3)nc3ccccc23)o1	MCF10A rereplic 5.8µM, HT1080 IDH1KD tx inconclusive, HT1080NT lethal inconclusive, SW480 rereplic inconclusive
OC[C@@H]1CN(Cc2ccc(-c3ccccc3)cc2)C[C@H](n2cnc3c(Nc4ccccc4)ncnc32)O1	KB-V1 cytotox 21µM, KB-3-1 cytotox 13µM, HT1080 IDH1KD tx 10µM, HT1080NT lethal inconclusive (no result: MCF10A rereplic, SW480 rereplic)
COc1ccc(C2=C(C)C(=O)N(Cc3ccc(C(=O)Nc4ccc(F)cc4C)cc3)S2(=O)=O)cc1	KB-3-1 cytotox 4.6µM (no result: MCF10A rereplic, HT1080 IDH1KD tx, HT1080NT lethal, SW480 rereplic)
O=C(NCCOc1ccccc1)c1n[nH]c(=O)c2ccccc12	KB-V1 cytotox 23µM, HT1080 IDH1KD tx inconclusive
CSCCC(NS(=O)(=O)c1ccc(Cl)cc1)C(=O)OCC(=O)c1c(C)[nH]c2ccccc12 (stereo not given)	KB-V1 cytotox 15µM, KB-3-1 cytotox inconclusive, MCF10A rereplic 12µM
CCN(CC)CCNc1ncnc2c1sc1nc(N3CCOCC3)c3c(c12)CCCC3	KB-V1 cytotox inconclusive, KB-3-1 cytotox 15µM
COc1cccc(-c2nnc3n2N=C(c2cccc(Br)c2)CS3)c1	KB-V1 cytotox inconclusive
CSC(=S)NN=C(C)c1cccc(C)n1	KB-V1 cytotox inconclusive, KB-3-1 cytotox inconclusive, MCF10A rereplic inconclusive, HT1080 IDH1KD tx inconclusive, SW480 rereplic 0.37µM
CCc1ccc(S(=O)(=O)/N=C2\C=C(Nc3ccc(C(=O)O)cc3)C(=O)c3ccccc32)cc1	KB-3-1 cytotox inconclusive, MCF10A rereplic 4.6µM, HT1080 IDH1KD tx 18µM, HT1080NT lethal 16µM, SW480 rereplic 9.2µM
O=[N+]([O-])c1ccc(-n2nnnc2-c2ccccc2)c([N+](=O)[O-])c1	KB-V1 cytotox 18µM, MCF10A rereplic 4.1µM, HT1080 IDH1KD tx inconclusive, HT1080NT lethal inconclusive, SW480 rereplic 5.2µM
COc1ccc2c(c1)C(=O)[C@H](O)[C@@H](c1ccc(OC)c(Br)c1)O2	MCF10A rereplic inconclusive, HT1080 IDH1KD tx inconclusive, SW480 rereplic 4.1µM
Cc1ccccc1-c1nc2cc(NC(=O)Cc3ccc(Cl)cc3)ccc2o1	none (no result: MCF10A rereplic, HT1080 IDH1KD tx, HT1080NT lethal, SW480 rereplic)
COc1ccccc1N(Cc1ccccc1)S(=O)(=O)c1cc(C(=O)O)ccc1Cl	MCF10A rereplic 18µM, HT1080 IDH1KD tx inconclusive, HT1080NT lethal inconclusive
Cc1cccc(NC(=O)c2ccccc2NC(=O)C2CCCCC2)c1C	KB-V1 cytotox 18.4µM
CCOc1ccc(NC(=O)CCN2CCN(c3ccccc3OC)CC2)cc1	none
Cc1ccccc1C(=O)N1CCN(c2ccc(NC(=O)c3ccc4c(c3)OCCO4)cc2)CC1	KB-V1 cytotox 8.2µM, KB-3-1 cytotox inconclusive, MCF10A rereplic 16.4µM, HT1080NT lethal inconclusive
Cc1c(C(=O)N(C)C)sc2nc(-c3ccccn3)[nH]c(=O)c12	KB-V1 cytotox inconclusive
CCCCCCCCN1[C@@H](CC(=O)OC)c2cc(C(F)(F)F)ccc2S1(=O)=O	KB-V1 cytotox inconclusive
CC(C)(C)N=C1NN=C(c2cc3ccccc3o2)CS1	KB-V1 cytotox inconclusive, MCF10A rereplic inconclusive, SW480 rereplic 11.6µM
COCCCn1c(C2CCCCC2)nc2oc3cc(OC)ccc3c(=O)c2c1=O	KB-V1 cytotox 23.1µM, KB-3-1 cytotox inconclusive
Cc1cc(Nc2cccc(F)c2)nc(NCc2ccccc2)n1	KB-V1 cytotox 8.2µM, KB-3-1 cytotox inconclusive, MCF10A rereplic inconclusive, HT1080 IDH1KD tx inconclusive, HT1080NT lethal inconclusive, SW480 rereplic inconclusive
